What all share (assay): qHTS profiling for inhibitors of Plasmodium falciparum proliferation (AID 504749); further: nearly all actives have a fitted effect of over 60% in size
What all share (details): P. falciparum in erythrocytes, SYBR Green DNA, 72 h; series mostly up to 28.7 µM
(In general: In qHTS, concentration-response curves come from the screen itself.)

For one test, the system named is CP211. In a few lines:
(§1)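 In a 72 h erythrocytic culture (37 C, humidified, 5% CO2) at 2.5% hematocrit and 0.3% starting parasitemia, compounds were tested; SYBR Green I in detergent lysis buffer stained parasite DNA overnight.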

In a further test the test system is CP215. In a few lines: as §1
For another test, the system named is CP217. In short, it runs like this:
as §1

The next test relates to CP237. In short, it runs like this:
as §1

In the next test the test system is CP238. In short, it runs like this:
as §1

Another test concerns CP247. In short, it runs like this:
as §1

The next test relates to CP250. In a few lines:
as §1

In the next test the test system is CP252. In a few lines: as §1
The test system of another test is CP256. In a few lines:
as §1

Another test relates to CP203. In short, it runs like this:
as §1

SMILES strings stand for the structures. Inconclusive results are not listed. Activity calls are given as the source filed them. The call rests on the fitted dose curve; in most records, active means well fitted inhibition curve with a large enough effect; inconclusive means small, poorly fitted or top-dose-only effect; inactive means flat fitted curve, though single readings scatter.
Potency means the concentration at half of the fitted maximal effect.

As for `N#CN`, the Potency result in the test with CP211, in the test with CP215, with CP217, with CP237, in the test on CP238 and in the test on CP247 was “inactive” each time. The Potency entry with CP250, with CP252 and with CP256 was “inactive” each time.

Consider `O=S(=O)(O)c1cc(O)ccc1O`, for which the Potency entry with CP211, with CP215, in the test on CP217, in the test on CP237, in the test on CP238 and in the test on CP247 was “inactive” in each case. The Potency entry with CP250, with CP252 and in the test with CP256 was “inactive” throughout.

Take `ClC1C(Cl)C(Cl)C(Cl)C(Cl)C1Cl` (configuration not stated): the Potency result in the test with CP211, with CP215, with CP217, with CP237, with CP238 and in the test with CP247 was “inactive” throughout. The Potency result with CP250, with CP252 and in the test with CP256 was “inactive” throughout.

Take `CCCCCCCCCC(=O)O[C@H]1CC[C@H]2[C@@H]3CCC4=CC(=O)CC[C@]4(C)[C@H]3CC[C@]12C`: the Potency result with CP211, with CP215, with CP217, with CP237, in the test on CP238 and in the test with CP247 was “inactive” in each case. Further, the Potency result in the test on CP250, in the test on CP252 and with CP256 was “inactive” throughout.

With `CCNC(C)Cc1cccc(C(F)(F)F)c1` (configuration not stated), the Potency result in the test on CP203, in the test on CP211, in the test with CP215, in the test with CP217, in the test with CP238 and in the test with CP247 was “inactive” each time. Also, the Potency result in the test with CP250, in the test with CP252 and in the test with CP256 was “inactive” throughout.

For `ClC(Cl)(Cl)Cl`, the Potency result in the test with CP203, in the test with CP211, with CP215, with CP217, in the test with CP237 and with CP238 was “inactive” each time. Also, the Potency result in the test on CP247, in the test on CP250, in the test on CP252 and in the test on CP256 was “inactive” throughout.

In the case of `CCOP(=O)(OCC)O/C(=C/Cl)c1ccc(Cl)cc1Cl`, the Potency result in the test with CP237, in the test with CP238, with CP250, in the test on CP252 and with CP256 was “inactive” throughout.

In the case of `CCCN1CCCC2Cc3[nH]ncc3CC21` (configuration not stated), the Potency result in the test on CP217, in the test on CP237, in the test on CP238, with CP247, in the test on CP250 and with CP252 was “inactive” each time. Besides, the Potency entry in the test with CP256 was “inactive”.

`CCOc1ccc2c3c1O[C@H]1[C@@H](O)C=C[C@H]4[C@@H](C2)N(C)CC[C@@]341`: the Potency result in the test on CP217, in the test on CP237, in the test on CP238, in the test with CP247, in the test with CP250 and in the test with CP252 was “inactive” throughout. Also, in the test with CP256, the Potency result was “inactive”.

As to `C/C(=C\c1csc(C)n1)[C@@H]1C[C@@H]2O[C@]2(C)CCC[C@H](C)[C@H](O)[C@@H](C)C(=O)C(C)(C)[C@@H](O)CC(=O)O1`, the Potency is 0.003 µM (active) in the test on CP211; 0.0038 µM (active) with CP215; 0.004 µM (active) in the test with CP217; 0.0016 µM (active) in the test on CP237; 0.0032 µM (active) in the test with CP238; 0.0028 µM (active) in the test on CP247. Also, the Potency with CP250 is 0.0071 µM (active); in the test on CP252, 0.0035 µM (active); in the test with CP256 it was 0.0022 µM (active).

Regarding `COc1ccc2c3c1O[C@H]1C(=O)CC[C@H]4[C@@H](C2)N(C)CC[C@]314`, the Potency result with CP211, in the test with CP217, in the test on CP237, in the test on CP238, with CP247 and with CP250 was “inactive” each time. The Potency entry in the test on CP252 and in the test with CP256 was “inactive” each time.

Regarding `S=C=S`, the Potency entry in the test with CP211, with CP215, in the test on CP217, in the test on CP237, in the test with CP238 and in the test on CP247 was “inactive” in each case. Further, the Potency entry in the test with CP250, in the test on CP252 and in the test on CP256 was “inactive” in each case.

Consider `OC(c1ccccc1)(c1ccccc1)C1CN2CCC1CC2` (configuration not stated), for which the Potency entry in the test on CP211, in the test on CP217, in the test with CP238, in the test with CP250, with CP252 and in the test on CP256 was “inactive” in each case.

On to `CN1CCCC(=C(c2cccs2)c2cccs2)C1`, for which the Potency in the test on CP237 is 4.47 µM (active). In addition, the Potency result in the test with CP250 and with CP256 was “inactive” in each case.

Regarding `c1ccc(C2(N3CCCC3)CCCCC2)cc1`, the figures for the Potency in the test with CP217, in the test with CP237 and in the test on CP247 were 8.91 µM (active), 11.2 µM (active) and 7.94 µM (active), respectively.

Regarding `C=CCC1(C(C)CCC)C(=O)N=C(S)NC1=O` (configuration not stated), the Potency result in the test with CP217, in the test with CP237, in the test with CP238, in the test with CP247, with CP250 and with CP252 was “inactive” each time. For the same molecule, in the test on CP256, the Potency entry was “inactive”.

In the case of `C[C@@H](Cc1ccccc1)NCCC(c1ccccc1)c1ccccc1`, the Potency result with CP211, with CP215, in the test on CP237, with CP238 and in the test with CP252 was “inactive” throughout.

On to `CC(=O)O[C@H]1CC[C@H]2[C@@H]3CCC4=CC(=O)CCC4=C3C=C[C@]12C`, for which the Potency result with CP211, in the test on CP215, with CP217, with CP237, in the test on CP238 and with CP247 was “inactive” throughout. The Potency result with CP250, with CP252 and in the test on CP256 was “inactive” throughout.

Turning to `CC12NC(Cc3ccccc31)c1ccccc12` (configuration not stated), the Potency entry in the test with CP211, in the test with CP215 and in the test with CP250 was “inactive” each time.

As for `[Cl-].[Cl-].[Hg+2]`, the Potency result in the test with CP215 and in the test on CP250 was “inactive” each time. Besides, the Potency was 8.91 µM (active) in the test on CP217 and 10 µM (active) in the test with CP238.

As to `CC(Cc1ccccc1)NC=O` (configuration not stated), the Potency entry in the test with CP211, in the test on CP215, with CP217, in the test with CP237, in the test on CP238 and in the test with CP247 was “inactive” throughout. The Potency entry in the test with CP250, in the test with CP252 and in the test with CP256 was “inactive” in each case.

Turning to `C[C@]12CCC(=O)C[C@@H]1CC[C@@H]1[C@@H]2CC[C@]2(C)[C@@H](O)CC[C@@H]12`, the Potency result in the test on CP211, in the test on CP215, with CP217, in the test with CP237, with CP238 and in the test on CP247 was “inactive” each time. Further, the Potency entry with CP252 and in the test on CP256 was “inactive” in each case.

As for `CCC1C(C)=NN=C(c2ccc(OC)c(OC)c2)c2cc(OC)c(OC)cc21` (configuration not stated), the Potency entry in the test on CP217, with CP238, in the test on CP247, in the test with CP250, with CP252 and in the test with CP256 was “inactive” each time.

With `Oc1cccc[c]1[Hg][Cl]`, the Potency in the test with CP211 is 9.53 µM (active); in the test on CP215, 10.7 µM (active); in the test with CP217, 8.91 µM (active); in the test on CP237, 10 µM (active); in the test on CP238, 11.2 µM (active); in the test with CP247, 8.91 µM (active). The Potency with CP252 was 12.6 µM (active); in the test with CP256, 11.2 µM (active).

On to `C[CH2][Hg][S]c1ccccc1C(=O)O`, for which the Potency with CP211 was 4.26 µM (active); with CP215, 1.51 µM (active); in the test with CP217, 3.98 µM (active); with CP237, 1.26 µM (active); in the test with CP238, 3.55 µM (active); in the test with CP247, 3.16 µM (active). The Potency with CP250 is 3.55 µM (active); with CP252 it was 3.16 µM (active); in the test with CP256, 3.16 µM (active).

Turning to `N#CC(C#N)=Cc1cc(O)c(O)c(O)c1`, the Potency in the test with CP211 is 13.5 µM (active); with CP237, 8.91 µM (active); with CP247, 8.91 µM (active); in the test with CP250 it was 11.2 µM (active).

`F/C(COc1ccc2c(c1)[nH]c1ccccc12)=C1/CN2CCC1CC2`: the Potency entry with CP215 is “inactive”. The values for the Potency in the test with CP237 and in the test with CP238 were 6.31 µM (active) and 11.2 µM (active), respectively.

For `O[C@H]1[C@H]2[C@H](O)CCCN2C[C@H]1O`, the Potency result in the test on CP211, with CP215, with CP217, in the test on CP237, in the test with CP238 and with CP247 was “inactive” throughout. In addition, the Potency entry with CP250, in the test on CP252 and in the test with CP256 was “inactive” each time.

Turning to `CNC(=O)Oc1ccccc1C(=O)Nc1ccccc1`, the Potency entry in the test with CP211, in the test with CP237, in the test with CP238, in the test on CP250 and with CP252 was “inactive” throughout.

For `CN1[C@@H]2CC[C@H]1CC(OC1c3ccccc3CCc3ccccc31)C2` (some centres not stated), the Potency entry in the test with CP215 and in the test on CP256 was “inactive” in each case. The Potency in the test with CP217 and in the test on CP252 was 3.16 µM (active) throughout.

As to `C=CCN=C=S`, the Potency result with CP217, with CP237, in the test with CP238, in the test with CP247, with CP250 and in the test with CP252 was “inactive” in each case. Besides, in the test on CP256, the Potency entry was “inactive”.

In the case of `O=C(NCNC(=O)NC1C(=O)NC(=O)N1CO)NC1C(=O)NC(=O)N1CO` (configuration not stated), the Potency entry in the test with CP211, in the test with CP215, with CP217, with CP237, with CP238 and in the test on CP247 was “inactive” each time. In addition, the Potency result in the test with CP250, with CP252 and in the test on CP256 was “inactive” throughout.

On to `CCCC(=O)OC(C(Cl)(Cl)Cl)P(=O)(OC)OC` (configuration not stated), for which the Potency result in the test with CP217, in the test with CP237, in the test on CP238, with CP247, in the test on CP250 and in the test on CP252 was “inactive” throughout.

The values are drawn from PubChem BioAssay (NCATS).
